# Only a selection was taken, and hits are over-represented in it overall.
# Cycloheximide cs – affects cycloheximide protein synthesis inhibition readout, counter-screen; cell reporter, cycloheximide protein synthesis inhibition counterscreen; actives 12% (n = 300,000); max response, %; AID 2314; in the data active = max response mostly above about 13%, no sharp cut-off; inactive = mostly below about 14%; also: read at 38.3 µM for the half of the compounds with a filed dose
# AmpC no deterg – inhibitors of E. coli AmpC beta-lactamase without detergent | P00811 | Potency, µM (titrated, usually from 57.1 µM), actives largely listed as inhibitors | AID 485341 | actives 0.52% (n = 330,000) | AmpC nitrocefin hydrolysis, absorbance 480 nm, 0.0001% Triton; also: nearly all actives have a fitted effect of over 20% in size
# Target sequence (P00811 whole entry, looked up): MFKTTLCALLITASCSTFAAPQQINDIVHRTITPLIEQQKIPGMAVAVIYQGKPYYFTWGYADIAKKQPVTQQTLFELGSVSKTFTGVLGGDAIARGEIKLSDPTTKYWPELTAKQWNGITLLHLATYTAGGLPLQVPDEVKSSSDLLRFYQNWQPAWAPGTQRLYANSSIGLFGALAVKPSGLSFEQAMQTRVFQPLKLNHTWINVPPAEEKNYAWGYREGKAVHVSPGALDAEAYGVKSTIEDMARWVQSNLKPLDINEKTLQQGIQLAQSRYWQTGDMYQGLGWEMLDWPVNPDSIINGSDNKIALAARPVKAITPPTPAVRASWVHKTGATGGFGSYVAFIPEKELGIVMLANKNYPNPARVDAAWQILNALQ
#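 AmpC (5.3 nM in the dispensed reagent) in 20 mM phosphate pH 7.0 with 0.01% (detergent screen) or 0.0001% Triton X-100 was preincubated with compounds for 15 min at room temperature. Nitrocefin was then added from an 800 uM solution, and hydrolysis was followed at 480 nm.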
# NS1 function inh – inhibitors of influenza NS1 protein function; Potency, µM (series often up to 46.1 µM); actives 0.4% (n = 270,000); AID 2326; calls by dose curve; also: actives are rising curves; nearly all actives have a fitted effect of over 50% in size
#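 Read-out: OD600 growth recovery of NS1-expressing budding yeast. Cells grown overnight at 30C in -URA glucose medium, washed, resuspended and diluted 1:100 in 2% galactose assay medium, pH 6.0. Same strain lacking NS1 served as positive control.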
# Shiga toxin inh – Shiga toxin inhibition; Vero cells, Shiga toxin protein synthesis inhibition reporter; inhibition, % at 38.7 µM; actives 9.2% (n = 290,000); AID 2315; in the data active = inhibition mostly above about 28%, no sharp cut-off; inactive = mostly below about 43%
# AmpC inh detg – inhibitors of E. coli AmpC beta-lactamase with detergent | actives 0.041% (n = 370,000) | AmpC hydrolysis of nitrocefin, absorbance 480 nm, 0.01% Triton | P00811 | Potency, µM (series often up to 114 µM), actives largely listed as inhibitors | AID 485294; also: nearly all actives have a fitted effect of over 25% in size
#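 AmpC (5.3 nM in the dispensed reagent) in 20 mM phosphate pH 7.0 with 0.01% (detergent screen) or 0.0001% Triton X-100 was preincubated with compounds for 15 min at room temperature. Nitrocefin was then added from an 800 uM solution, and hydrolysis was followed at 480 nm.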
# A number is an active result; – = inactive; ? = inconclusive; · = no result shown; + = active, no number; [ ] = remark or other dose. Unless noted, calls follow the shape of the dose curve; as a rule, active = well fitted curve in the direction sought with a large enough effect; inconclusive = small, poorly fitted or top-dose-only effect, or another doubt; inactive = no such curve, though single readings can be large; an effect the other way counts as inactive or inconclusive.
SMILES,Cycloheximide cs,AmpC no deterg,NS1 function inh,Shiga toxin inh,AmpC inh detg
CSc1ccc(/C=N/NC(=O)c2sccc2C)cc1,46,–,–,64,–
COc1ccccc1C(=O)C1CCCN(C(=O)c2ccccc2C(C)=O)C1 (stereo unspecified),33,–,–,49,?
Cc1cc(C)nc(-n2nc(C)c(Sc3ccc(F)cc3)c2N)n1,39,–,–,100,–
C[C@H]1CN([C@@H](C)CO)C(=O)Cc2cc(NS(=O)(=O)c3ccc(Cl)cc3)ccc2O[C@@H]1CN(C)C(=O)Nc1cccc2ccccc12,·,–,·,·,·
Cc1ccc(-c2ccc(CCC(=O)O)n2CC2CCCO2)cc1 (stereo unspecified),14,–,–,–,?
CCOC(=O)c1nnn(C(CC)C(=O)Nc2ccc(F)cc2)c1C(=O)OCC (stereo unspecified),·,·,·,·,–
COc1ccc(C(C)C)cc1S(=O)(=O)NCCc1c(C)[nH]c2c(Cl)cccc12,·,·,·,·,–
COc1ccc(/C(C)=N/NC(=O)CNC(=O)C(c2ccccc2)c2ccccc2)c(OC)c1,–,–,–,–,–
CCOC(=O)Nc1nc(-c2ccccc2)c(C(=O)c2ccccc2)s1,–,–,–,–,–
O=C(Oc1ccc2ccc(OC(=O)N3CCCCCC3)cc2c1)N1CCCCCC1,22,–,–,40,?
O=C(Nc1ccc(F)cc1)c1ccc(CSc2ccccc2)o1,21,–,–,–,–
S=C(Nc1ccc(-c2nc3ccccc3[nH]2)cc1)Nc1cccnc1,61,–,–,66,–
O=C(NN/C(=N/S(=O)(=O)c1ccc(Cl)cc1)c1ccccc1)c1cccc(Cl)c1,31,–,–,81,?
COc1ccc(C(=O)Nc2cc(OC)cc(OC)c2)cc1,40,–,–,65,–
N#Cc1cc2c(nc1SCC(=O)Nc1cccc(F)c1)C1CCN2CC1,·,·,·,·,–
Cc1cccc(Nc2nnc(SCc3cn4ccsc4n3)s2)c1,20,–,–,–,–
O=C(N/N=C/c1ccc([N+](=O)[O-])o1)c1cc(-c2ccc(-c3ccccc3)cc2)nc2ccccc12,32,?,?,101,–
COc1ccccc1-c1nc(-c2ccc(C)nc2OC)no1,49,–,–,93,–
Cc1nc(OCc2ccccc2)c2ccccc2n1,–,–,–,–,–
Cc1cc(C(=O)NNC(=O)NC(C)C)no1,–,–,–,–,–
COc1cccc(N2CCN(S(=O)(=O)c3ccc4c(c3)N(C(C)=O)CCO4)CC2)c1,–,–,–,–,–
CCSc1nnc2c3cc(CC)ccc3n(C)c2n1,+,–,–,–,–
NC1=NC(=O)/C(=C/c2ccc(Br)cc2)S1,–,–,–,·,–
CC(C)(C)NS(=O)(=O)c1ccc2nc(NC(=O)c3cccnc3)sc2c1,·,·,·,·,–
Cc1cccc(C(=O)Oc2ccc(/C=N/NC(=O)c3cc(O)cc(O)c3)cc2)c1,–,–,–,–,?
SMILES,Cycloheximide cs,AmpC no deterg,NS1 function inh,Shiga toxin inh,AmpC inh detg
O=C(Oc1ccc(-c2nnco2)cc1)N1CCCCC1,25,–,–,35,–
Fc1cccc(Cl)c1CNCCCSc1ncccn1,–,–,–,–,?
CN1CCN(C(=O)c2cc(COc3ccc(F)cc3Cl)on2)CC1c1ccccc1 (stereo unspecified),–,–,–,–,–
O=S1(=O)CCN2C(=N1)Sc1c2ccc2c1CCCC2,24.8,–,–,69.5,–
Cc1cc(C(=O)N/N=C/c2ccc(N(C)C)o2)cs1,–,–,?,–,–
N#CC1=C(N)Oc2c(c(=O)oc3ccccc23)C1c1cccnc1 (stereo unspecified),–,–,–,–,–
CCOC(=O)c1c(C)[nH]c(C(=O)N2CCCC(C(=O)c3ccccc3OC)C2)c1C (stereo unspecified),12,–,–,–,–
CCOc1ccc(NC(=O)Cn2c(CCC(=O)O)ccc2-c2ccc(C)cc2)cc1,·,·,·,·,–
COC(=O)C1=C[C@@H](C(=O)OC)[C@@H]2C3=C(C(=O)[C@@]2(C)NC(=O)c2ccccc2)[C@H](C)[C@@H]2C(=O)N(c4ccccc4)C(=O)[C@@H]2[C@@H]3C1,–,·,·,–,·
CC(=O)c1cn(Cc2ccccc2)c(=O)n(Cc2ccc(F)cc2)c1=O,–,–,·,–,–
NNC(=O)/C(=N/Nc1ccccc1)S(=O)(=O)c1ccc(Cl)cc1,–,39.8µM,?,–,?
O=C(NCc1nc2ccccc2[nH]1)C1=C[C@@H](c2ccccc2)C[C@@H](OCc2ccc(CO)cc2)O1,–,–,–,–,–
COc1cccc(-c2cn3ncsc3n2)c1,·,·,·,·,–
CCn1c(=O)c(=O)n(CC)c2cc(N3CCCCC3)c(NC(=O)c3ccccc3OC)cc21,·,·,·,·,–
Cc1ccc(-c2cc(C(=O)N/N=C/c3ccc([N+](=O)[O-])o3)c3ccccc3n2)o1,32,–,–,80,?
CC(=O)c1c(C)[nH]c(C(=O)Nc2nc(-c3ccc(-c4ccccc4)cc3)cs2)c1C,–,–,–,64,–
COc1ccc(NC(=S)Nc2ccccc2)cc1,–,–,–,–,–
O=C(CCc1nnc(Cc2c[nH]c3ccccc23)o1)NC1CCCC1,–,–,–,–,–
COc1cc(NC(=O)c2ccccc2)cc(OC)c1,30,–,–,–,–
O=C(CSc1ncn[nH]1)N1CCCCC1,–,–,–,–,–
On1onc2c3cc(-c4ccccc4)nc3ccc21,69,–,–,128,–
COc1cc2[nH]c(Cl)c([N+](=O)[O-])c2cc1OC,–,–,–,–,–
N#Cc1c(-c2ccco2)cc(-c2cccnc2)nc1N,–,–,?,–,–
O=C(Nc1ccc2c(c1)OCO2)c1ccc(Br)o1,48,–,–,69,–
O=C(O)c1ccccc1SC1CC(=O)N(c2cccc3ccccc23)C1=O (stereo unspecified),–,–,–,–,–
SMILES,Cycloheximide cs,AmpC no deterg,NS1 function inh,Shiga toxin inh,AmpC inh detg
CC(C)C[C@H](NC(=O)CNC(=O)[C@@H]1CCCN1C(=O)[C@H](CCCNC(=N)N)NC(=O)[C@H](CC(=O)O)NC(=O)[C@@H](NC(=O)[C@H](CC(N)=O)NC(=O)[C@@H](NC(=O)[C@H](CC(=O)O)NC(=O)CNC(=O)[C@@H](NC(=O)[C@@H](NC(=O)[C@H](C)NC(=O)[C@@H](N)CCC(N)=O)[C@@H](C)O)C(C)C)C(C)C)[C@@H](C)O)C(=O)N[C@@H](CC(C)C)C(=O)N[C@@H](CC(=O)O)C(=O)N[C@@H](CC(C)C)C(=O)N[C@@H](CCCCN)C(=O)O,–,·,·,–,·
COC(=O)c1ccc(OCC(O)CNCC(c2ccc(OC)cc2)N(C)C)c(OC)c1 (stereo unspecified),–,–,–,52.3,?
O=C(Nc1ccc(S(=O)(=O)N2CCCC2)cc1)c1ccc(Br)o1,–,–,–,–,–
COc1ccc(-c2nc(NC(=O)Cn3cnnn3)sc2C)cc1,–,–[11.4 µM],·,–,–
COc1ccc(OCc2ccc(/C=N\NC(=O)c3sccc3C)o2)cc1,25,–,–,68,–
COc1ccc(NC(=O)C2CCCN(c3ncnc4c3nc3n4CCCCC3)C2)c(OC)c1 (stereo unspecified),·,·,·,·,–
COCc1cc(=O)n2[nH]c(-c3ccccc3)cc2n1,23,–,–,–,–
CC(=O)c1ccc(N=Nc2ccc(N)cc2)cc1,28,–,–,56,–
O=C(Oc1ccccc1)N1CCCC1,–,–,–,–,–
Nc1nc(-c2ccccn2)nc(N)c1Cc1ccccc1F,38,–,·,78,?

# From PubChem
